Experimental findings from PubChem BioAssay (Tox21) are described below.

Inconclusive results are not listed. Entries that show only a call come without a potency. The source made the active and inactive calls. Calls come from the whole dose curve; as a rule, active = well fitted cell-killing curve with a large enough effect in the repeat runs; inconclusive = weak or mixed curves, or effect the other way; inactive = flat fitted curve, though single readings scatter.
Potency is the fitted concentration of half-maximal effect.

The assay is described as follows: cAMP Responsive Elements (CRE) small molecule antagonists, cell-based qHTS assay: qHTS cell viability counter screen (AID 2060913). Note: nearly all actives have a fitted effect of over 40% in size. The following applies: CRE-bla HEK293T viability, CellTiter-Glo luminescence, 5 h; series mostly up to 92.4 µM. Put shortly:
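Viability of NKH477-stimulated (0.25 uM final) CRE-bla HEK293T cells is measured by CellTiter-Glo luminescence following 3 hrs compound exposure at 37 C.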
With `Cc1cc(CCC(=O)OCCOCCOCCOC(=O)CCc2cc(C)c(O)c(C(C)(C)C)c2)cc(C(C)(C)C)c1O`, the Potency result is “inactive”.
As for `CCCCC(CC)COC(=O)/C=C/c1ccc(OC)cc1` (stereo not given), the Potency entry was “inactive”.
For `CN(C)Cc1ccccc1` the value was “inactive”; for `NC(=O)c1cc[n+](CC2=C(C(=O)[O-])N3C(=O)[C@@H](NC(=O)Cc4cccs4)[C@H]3SC2)cc1`, “inactive”; for `C=CC(=O)CC`, “inactive”.
For `Oc1c(Cl)cc(Cl)c2cccnc12` the value was “inactive”.
In the case of `CN1[C@@H]2CC[C@@H]1CC(OC(=O)C(CO)c1ccccc1)C2` (stereo not given in full), the Potency entry is “inactive”.
The value for `CO/N=C(/C(=O)N[C@@H]1C(=O)N2C(C(=O)[O-])=C(C[n+]3ccn4ncccc43)CS[C@H]12)c1nsc(N)n1` was “inactive”; that for `C=C(C)C(=O)OCCCCCCCCCCCC` was “inactive”; that for `O=S(c1cc(Cl)cc(Cl)c1O)c1cc(Cl)cc(Cl)c1O` was “inactive”.
For `CNCCC(Oc1ccccc1OC)c1ccccc1` (stereo not given) the value was “inactive”; for `CCOC(=O)c1ccccc1C(=C1C=C(Br)C(=O)C(Br)=C1)c1cc(Br)c(O)c(Br)c1`, “inactive”.
The value for `COC(=O)c1c(Cl)c(Cl)c(C(=O)OC)c(Cl)c1Cl` was “inactive”; that for `CC(C)(Oc1ccc(C2CC2(Cl)Cl)cc1)C(=O)O` (stereo not given) was “inactive”; that for `O=C1OC(=O)c2ccc3c4c(ccc1c24)C(=O)OC3=O` was “inactive”.
Turning to `Clc1cc(Cl)c2c(c1)N=C1CCCCCN1C2`, the Potency result is “inactive”.
The value for `CCCCCCC(C)O` (stereo not given) was “inactive”.
Regarding `CCCCNc1ccccc1`, the Potency entry is “inactive”.
For `C[C@H]1C[C@H]2[C@@H]3CCC4=CC(=O)C=C[C@]4(C)[C@@]3(F)[C@@H](O)C[C@]2(C)[C@@]1(O)C(=O)COP(=O)(O)O` the value was “inactive”.
With `O=S1OCCO1`, the Potency result is “inactive”.
The value for `C=CC(=O)OCC1CC2CC1C1CCC(COC(=O)C=C)C21` (stereo not given) was “inactive”; that for `O=C1CCCCCCCCCCCCCCO1` was “inactive”.
On to `CC(C)OC(=O)C(C(=O)OC(C)C)=C1SC=CS1`, for which the Potency result is “inactive”.
For `O=C(c1ccccc1)C(O)c1ccccc1` (stereo not given) the value was “inactive”; for `O=C(OCc1ccccc1)c1ccccc1`, “inactive”.
The value for `Oc1cccc(O)c1O` was “inactive”; that for `O=S(=O)(O)CO` was “inactive”; that for `S=c1[nH][nH]c(=S)s1` was “inactive”.
For the compound `Cc1occc1C(=O)Nc1ccc(C(=O)N2CCC(F)(F)/C(=C\C(=O)N3CCC(N4CCCCC4)CC3)c3ccccc32)cc1`, the Potency entry was “inactive”.
For `CN1CCCN=C1/C=C/c1cccs1` the value was “inactive”; for `Cc1ccc(S(=O)(=O)C(I)I)cc1`, 61.1 µM (active).
For `Brc1c(NC2=NCCN2)ccc2nccnc12` the value was “inactive”; for `Cc1ccccc1OCC(=O)O`, “inactive”; for `C=Cc1ccc(C=C)cc1`, “inactive”.
The value for `COC(C(=O)O)c1ccccc1` (stereo not given) was “inactive”.
As for `CC(C)Cc1ccc(C(C)C(=O)OCc2ccccn2)cc1` (stereo not given), the Potency entry is “inactive”.
The value for `CCCCC(CC)CNC(=O)CC(C)OC(=O)CCC(=O)O` (stereo not given) was “inactive”; that for `CC/C(=C(\c1ccc(O)cc1)c1ccc(OCCN(C)C)cc1)c1ccccc1` was 68.7 µM (active); that for `CC(C)CCOCc1ccccc1` was “inactive”.
For `C#CC1(O)CC[C@H]2[C@@H]3CCC4=CCCC[C@@H]4[C@H]3CC[C@@]21C` (stereo not given in full) the value was “inactive”.
